Data: the supplement of paper PMC11732987, “Enantioselective OTUD7B fragment discovery through chemoproteomics screening and high-throughput optimisation” (Communications Chemistry, 2025)

Assays:
Experiment in all cases: log2 ratio of Biotin-Ahx-Ub-VS probe labelling (fragment/DMSO); higher = less target engagement (more negative = stronger competition), active = hit call of the paper (q ≤ 0.05, log2 ratio ≤ -1)
Settings in all cases: compound concentration: 200 uM; treatment time: 3 h
[1] = target: T1, OTUD6B (UniProt Q8N6M0)
T1 sequence (whole entry): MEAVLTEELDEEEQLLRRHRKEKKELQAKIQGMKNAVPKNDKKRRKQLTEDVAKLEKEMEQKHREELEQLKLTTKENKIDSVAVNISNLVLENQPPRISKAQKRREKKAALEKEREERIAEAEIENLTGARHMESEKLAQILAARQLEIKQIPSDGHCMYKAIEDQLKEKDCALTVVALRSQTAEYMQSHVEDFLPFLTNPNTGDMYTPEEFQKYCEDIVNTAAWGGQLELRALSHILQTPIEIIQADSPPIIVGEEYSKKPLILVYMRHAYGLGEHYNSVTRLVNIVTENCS
In short: (§1)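 HEK293T lysate (495 µg per sample, in Tris/CHAPS/IGEPAL buffer with protease inhibitors) was exposed in triplicate for 3 h to fragment at 200 µM or to vehicle, then to Biotin-Ahx-Ub-VS at 0.5 µM final for 1 h. Labelled DUBs were enriched on NeutrAvidin, digested with LysC and trypsin, and analysed by diaPASEF LC-MS/MS. Spectronaut label-free quantities were normalised to the global median, and values are average log2 ratios of fragment over vehicle from an unpaired t-test. Only proteins with ≥2 unique peptides were used.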

[2] = target: T2, OTUD7B (UniProt Q6GQQ9)
T2 sequence (whole entry): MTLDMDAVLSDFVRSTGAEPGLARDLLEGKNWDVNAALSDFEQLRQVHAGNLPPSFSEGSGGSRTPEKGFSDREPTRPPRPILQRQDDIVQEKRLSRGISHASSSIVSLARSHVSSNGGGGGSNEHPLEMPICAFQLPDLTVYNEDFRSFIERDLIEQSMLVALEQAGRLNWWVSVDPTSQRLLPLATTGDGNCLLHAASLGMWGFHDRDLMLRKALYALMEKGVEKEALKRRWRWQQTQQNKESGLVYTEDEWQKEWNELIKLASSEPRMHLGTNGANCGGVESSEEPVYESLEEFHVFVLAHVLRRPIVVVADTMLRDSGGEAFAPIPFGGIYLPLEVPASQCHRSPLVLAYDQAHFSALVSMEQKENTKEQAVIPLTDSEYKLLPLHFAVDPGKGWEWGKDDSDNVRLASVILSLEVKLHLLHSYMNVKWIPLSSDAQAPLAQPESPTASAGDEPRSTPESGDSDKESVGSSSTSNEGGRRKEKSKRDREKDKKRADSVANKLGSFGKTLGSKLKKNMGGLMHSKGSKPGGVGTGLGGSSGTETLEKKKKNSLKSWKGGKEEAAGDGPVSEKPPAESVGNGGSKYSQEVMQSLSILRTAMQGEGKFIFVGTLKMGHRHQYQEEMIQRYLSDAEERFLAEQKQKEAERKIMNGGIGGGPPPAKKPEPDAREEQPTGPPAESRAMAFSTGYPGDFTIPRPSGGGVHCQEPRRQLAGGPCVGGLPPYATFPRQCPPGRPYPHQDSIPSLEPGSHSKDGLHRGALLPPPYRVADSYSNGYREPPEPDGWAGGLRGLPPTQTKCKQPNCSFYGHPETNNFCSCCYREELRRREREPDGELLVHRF
In short: as §1

[3] = target: PRPF8 (UniProt Q6P2Q9)
In short: as §1

[4] = target: T3, PSMD7 (UniProt P51665)
T3 sequence (whole entry): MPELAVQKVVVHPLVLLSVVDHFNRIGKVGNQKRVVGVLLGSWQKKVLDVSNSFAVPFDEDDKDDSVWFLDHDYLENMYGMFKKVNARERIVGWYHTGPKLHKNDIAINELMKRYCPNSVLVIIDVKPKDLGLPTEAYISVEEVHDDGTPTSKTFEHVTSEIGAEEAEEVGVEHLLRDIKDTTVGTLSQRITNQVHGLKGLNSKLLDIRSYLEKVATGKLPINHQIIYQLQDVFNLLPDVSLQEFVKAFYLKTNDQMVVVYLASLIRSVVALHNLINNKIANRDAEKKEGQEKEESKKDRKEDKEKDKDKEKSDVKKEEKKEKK
In short: as §1

[5] = target: UCHL1 (UniProt P09936)
UCHL1, sequence (P09936 whole entry, looked up): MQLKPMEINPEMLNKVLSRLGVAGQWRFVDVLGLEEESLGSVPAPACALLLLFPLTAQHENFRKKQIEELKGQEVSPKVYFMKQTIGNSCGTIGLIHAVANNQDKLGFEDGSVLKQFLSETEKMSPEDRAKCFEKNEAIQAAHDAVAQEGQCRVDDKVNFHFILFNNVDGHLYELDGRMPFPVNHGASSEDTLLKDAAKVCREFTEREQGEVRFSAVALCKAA
In short: as §1

[6] = target: T4, UCHL3 (UniProt P15374)
T4 sequence (whole entry): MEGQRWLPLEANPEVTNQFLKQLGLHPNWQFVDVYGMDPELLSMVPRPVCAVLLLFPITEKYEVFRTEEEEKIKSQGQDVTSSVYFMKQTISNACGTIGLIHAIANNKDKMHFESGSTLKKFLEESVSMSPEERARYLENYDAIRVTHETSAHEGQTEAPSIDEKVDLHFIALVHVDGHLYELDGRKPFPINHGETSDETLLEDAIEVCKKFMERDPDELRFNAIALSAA
In short: as §1

[7] = target: T5, UCHL5 (UniProt Q9Y5K5)
T5 sequence (whole entry): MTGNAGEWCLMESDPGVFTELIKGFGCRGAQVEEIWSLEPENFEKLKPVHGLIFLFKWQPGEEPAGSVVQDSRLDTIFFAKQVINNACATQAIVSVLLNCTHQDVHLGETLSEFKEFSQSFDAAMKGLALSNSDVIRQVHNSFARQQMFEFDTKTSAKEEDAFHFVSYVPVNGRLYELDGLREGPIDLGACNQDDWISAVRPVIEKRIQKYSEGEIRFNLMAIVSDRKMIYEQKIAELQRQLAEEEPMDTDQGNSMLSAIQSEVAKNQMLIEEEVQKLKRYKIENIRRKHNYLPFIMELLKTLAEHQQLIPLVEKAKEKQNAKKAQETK
In short: as §1

[8] = target: USP10 (UniProt Q14694)
USP10, sequence (Q14694 whole entry): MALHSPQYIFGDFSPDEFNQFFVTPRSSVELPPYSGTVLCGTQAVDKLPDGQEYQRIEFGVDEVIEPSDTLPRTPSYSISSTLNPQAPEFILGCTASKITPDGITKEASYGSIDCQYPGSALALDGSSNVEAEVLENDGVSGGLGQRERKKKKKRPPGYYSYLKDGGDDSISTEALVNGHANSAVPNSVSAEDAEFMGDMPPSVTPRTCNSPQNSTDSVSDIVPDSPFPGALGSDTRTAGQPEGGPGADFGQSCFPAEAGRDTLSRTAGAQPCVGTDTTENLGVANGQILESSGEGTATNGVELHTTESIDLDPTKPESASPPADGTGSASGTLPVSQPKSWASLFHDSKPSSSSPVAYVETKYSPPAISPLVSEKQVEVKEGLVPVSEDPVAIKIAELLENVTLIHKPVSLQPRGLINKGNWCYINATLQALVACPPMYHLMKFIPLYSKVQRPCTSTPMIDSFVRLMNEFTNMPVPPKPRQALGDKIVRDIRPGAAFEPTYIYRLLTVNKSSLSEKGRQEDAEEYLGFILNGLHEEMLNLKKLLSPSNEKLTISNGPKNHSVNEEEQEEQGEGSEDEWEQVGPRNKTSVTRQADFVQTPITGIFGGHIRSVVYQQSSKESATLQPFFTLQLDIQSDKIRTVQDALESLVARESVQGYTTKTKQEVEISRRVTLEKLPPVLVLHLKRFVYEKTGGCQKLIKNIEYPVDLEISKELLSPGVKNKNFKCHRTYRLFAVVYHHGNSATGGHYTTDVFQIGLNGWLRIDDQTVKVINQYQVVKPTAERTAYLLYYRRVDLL
In short: as §1

[9] = target: T6, USP15 (UniProt Q9Y4E8)
T6 sequence (whole entry): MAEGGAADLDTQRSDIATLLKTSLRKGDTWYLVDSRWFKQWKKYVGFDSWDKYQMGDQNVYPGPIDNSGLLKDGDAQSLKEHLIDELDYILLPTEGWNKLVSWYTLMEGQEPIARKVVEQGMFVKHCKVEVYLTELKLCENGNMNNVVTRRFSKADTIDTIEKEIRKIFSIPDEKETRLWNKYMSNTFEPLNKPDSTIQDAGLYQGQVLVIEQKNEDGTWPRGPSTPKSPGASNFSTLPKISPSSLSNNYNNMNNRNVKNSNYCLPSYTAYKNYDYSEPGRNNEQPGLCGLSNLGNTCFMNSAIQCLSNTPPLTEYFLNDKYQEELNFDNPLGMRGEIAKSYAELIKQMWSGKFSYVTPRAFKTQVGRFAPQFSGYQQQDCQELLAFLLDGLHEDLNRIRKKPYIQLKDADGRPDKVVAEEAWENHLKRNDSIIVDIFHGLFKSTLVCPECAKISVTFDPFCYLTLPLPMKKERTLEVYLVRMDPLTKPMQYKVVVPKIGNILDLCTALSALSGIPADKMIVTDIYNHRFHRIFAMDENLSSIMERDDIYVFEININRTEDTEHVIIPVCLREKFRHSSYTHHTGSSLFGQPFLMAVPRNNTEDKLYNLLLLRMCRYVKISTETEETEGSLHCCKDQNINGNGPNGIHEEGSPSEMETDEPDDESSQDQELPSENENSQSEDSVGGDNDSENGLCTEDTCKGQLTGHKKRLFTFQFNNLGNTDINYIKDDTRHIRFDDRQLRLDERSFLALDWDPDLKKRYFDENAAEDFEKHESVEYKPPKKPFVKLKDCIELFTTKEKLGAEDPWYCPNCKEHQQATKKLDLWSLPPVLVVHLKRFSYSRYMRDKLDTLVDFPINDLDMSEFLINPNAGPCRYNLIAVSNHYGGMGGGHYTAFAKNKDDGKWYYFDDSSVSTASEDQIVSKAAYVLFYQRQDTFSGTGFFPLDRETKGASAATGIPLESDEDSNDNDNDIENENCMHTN
In short: as §1

[10] = target: USP16 (UniProt Q9Y5T5)
USP16, sequence (Q9Y5T5 whole entry, looked up): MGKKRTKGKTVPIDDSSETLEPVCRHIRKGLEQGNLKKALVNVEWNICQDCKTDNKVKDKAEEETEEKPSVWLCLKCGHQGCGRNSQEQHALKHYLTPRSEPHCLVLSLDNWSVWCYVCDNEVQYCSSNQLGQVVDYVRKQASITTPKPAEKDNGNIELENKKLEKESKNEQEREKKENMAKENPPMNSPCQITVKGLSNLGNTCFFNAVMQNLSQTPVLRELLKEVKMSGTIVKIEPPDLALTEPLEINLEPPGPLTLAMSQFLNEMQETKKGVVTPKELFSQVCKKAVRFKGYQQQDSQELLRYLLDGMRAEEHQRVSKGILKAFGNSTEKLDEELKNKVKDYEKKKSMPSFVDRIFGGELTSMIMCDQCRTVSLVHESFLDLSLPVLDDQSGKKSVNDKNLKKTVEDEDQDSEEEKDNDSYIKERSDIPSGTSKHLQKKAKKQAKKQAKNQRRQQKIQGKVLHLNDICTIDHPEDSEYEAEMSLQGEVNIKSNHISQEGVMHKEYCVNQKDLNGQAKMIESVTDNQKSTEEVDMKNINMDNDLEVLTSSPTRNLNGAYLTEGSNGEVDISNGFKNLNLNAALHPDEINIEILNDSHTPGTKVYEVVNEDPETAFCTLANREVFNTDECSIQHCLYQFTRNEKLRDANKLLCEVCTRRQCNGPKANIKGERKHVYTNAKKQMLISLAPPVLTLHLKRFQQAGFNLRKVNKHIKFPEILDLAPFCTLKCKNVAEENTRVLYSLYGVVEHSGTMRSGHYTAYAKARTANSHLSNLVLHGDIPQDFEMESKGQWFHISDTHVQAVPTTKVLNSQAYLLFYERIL
In short: as §1

Measured: log2 ratio of Biotin-Ahx-Ub-VS probe labelling

COc1ccc(-c2csc(NC(=O)CCl)n2)cc1
inactive: [1] -0.417 | [2] -0.639 | [3] 0.0611 | [4] -0.221 | [6] -0.274 | [8] -0.17 | [9] -0.394 | [10] -0.287
active: [5] -1.27 | [7] -3.29
